Experimental findings from PubChem BioAssay (Tox21) are described below.

Experiment [1] in a line: qHTS assay to identify small molecule antagonists of the estrogen related receptor (ERR) signaling pathway from Tox21 library - cell viability counter screen (AID 1224834). Note: nearly all actives have a fitted effect of over 30% in size. Note: potency is the fitted concentration of half-maximal effect. The procedure, abridged:
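Viability readout (CellTiter-Fluor fluorescence, 30 min at 37 C) multiplexed with the ERR assay; cells treated 17.5 h at 37 C with compounds delivered in DMSO.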
Background: qHTS replaces the single test concentration by a dilution series.

The target of experiment [2] is Luciferin 4-monooxygenase (Photinus pyralis) (UniProt P08659). Briefly: qHTS assay to identify small molecule inhibitors of firefly luciferase (AID 1224835). Note: nearly all actives have a fitted effect of over 25% in size. Note: potency is the fitted concentration of half-maximal effect. The procedure, abridged:
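Quantitative HTS format; KM concentrations of both substrates. Purified P. pyralis FLuc activity quantified from luminescence images.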

The nature of experiment [3]: qHTS assay to identify small molecule agonists of the constitutive androstane receptor (CAR) signaling pathway - cell viability counter screen (AID 1224836). Note: nearly all actives have a fitted effect of over 45% in size. Note: potency is the fitted concentration of half-maximal effect. An outline of the steps: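 HepG2 cells stably carrying hCAR and a CYP2B6-2.2kb reporter were plated 4 h, then given compounds at 15 concentrations plus PK11195 (final 0.75 uM). After 23 h at 37 C, viability was read by CellTiter-Fluor fluorescence.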

Experiment [4] in a line: qHTS assay to identify small molecule antagonists of the constitutive androstane receptor (CAR) signaling pathway - cell viability counter screen (AID 1224837). Note: nearly all actives have a fitted effect of over 45% in size. Note: potency is the fitted concentration of half-maximal effect. An outline of the steps:
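Fluorescence from CellTiter-Fluor served as the viability signal. Human hepatoma HepG2 cells stably bearing hCAR and CYP2B6-2.2kb received compound plus CITCO (50 nM final) for 23 hr.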

Experiment [5] has as its target Nuclear receptor subfamily 1 group I member 3 (Homo sapiens) (UniProt Q14994). Briefly: qHTS assay to identify small molecule antagonists of the constitutive androstane receptor (CAR) signaling pathway (AID 1224838). Note: nearly all actives have a fitted effect of over 40% in size. Note: potency is the fitted concentration of half-maximal effect. An outline of the steps:
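Quantitative HTS in double-stable HepG2-CYP2B6-hCAR cells. After 4 h plating, cells get compound (15 concentrations) and CITCO at 50 nM final, incubate 24 h at 37 C, then ONE-Glo luminescence is read.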

Experiment [6] shares this target. Description: qHTS assay to identify small molecule agonists of the constitutive androstane receptor (CAR) signaling pathway (AID 1224839). Note: nearly all actives have a fitted effect of over 15% in size. Note: potency is the fitted concentration of half-maximal effect. An outline of the steps:
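HepG2 cells stably expressing hCAR and a CYP2B6-2.2kb luciferase reporter were treated with compounds at 15 concentrations plus 0.75 uM PK11195 (final) for 24 h at 37 C; luminescence was read after ONE-Glo addition.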

The nature of experiment [7]: qHTS assay to identify small molecule antagonists of the estrogen related receptor signaling pathway with the pleiotropic PPARgamma coactivator (PGC) from Tox21 10K library - cell viability counter screen (AID 1224840; active = well fitted cell-killing curve with a large enough effect in the repeat runs, not every such curve was filed as active; note: nearly all actives have a fitted effect of over 40% in size). An outline of the steps: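 Compounds in DMSO, alongside positive and negative controls, were pinned onto PGC/ERR cells (2,000 per well). Exposure lasted 17.5 hours at 37 C, followed by a 30-minute CellTiter-Fluor incubation and fluorescence reading.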

Experiment [8] can be described thus: qHTS assay to identify small molecule agonists of the hypoxia (HIF-1) signaling pathway (AID 1224846; active = well fitted activation curve with a large enough effect in the signal ratio in the repeat runs, not every such curve was filed as active; the % refers to the signal ratio). The procedure, abridged:
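Measured by blue/green FRET after loading CCF4-AM: beta-lactamase expressed from a hypoxia response element in ME-180 cells. Test agents were delivered in DMSO and left 17 hrs; cells had been plated 5 hrs earlier in low-serum (0.5% dialyzed FBS) medium.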

Experiment [9] is described as follows: qHTS assay to identify small molecule agonists of H2AX - cell viability counter screen (AID 1224847; calls by dose curve; note: nearly all actives have a fitted effect of over 30% in size; note: potency is the fitted concentration of half-maximal effect). An outline of the steps:
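Wild-type CHO-K1 cells (10% FBS medium) were plated overnight at 37C, exposed to compounds at 15 concentrations for 3 hr at 37C (0.76% DMSO final), and viability was read as CellTiter-Glo luminescence after 30 min at room temperature.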

The nature of experiment [10]: qHTS RealTime-Glo MT Cell Viability Assay in HepG2 cells - 24 hour (AID 1224867). Note: nearly all actives have a fitted effect of over 50% in size. An outline of the steps:
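Compound treatment began 5 h after plating HepG2 cells (600/well) with NanoLuc luciferase and prosubstrate. Plates stayed at 37 C for 40 h; luminescence was captured at six time points, 0 h through 40 h.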

Experiment [11] in a line: qHTS assay to identify small molecule antagonists of the estrogen related receptor signaling pathway with the pleiotropic PPARgamma coactivator (PGC) from Tox21 10K library (AID 1224841; call rule not given here; note: actives are mostly falling curves and most rising ones were filed inactive; nearly all actives have a fitted effect of over 50% in size; note: potency is the fitted concentration of half-maximal effect). An outline of the steps: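 Compound exposure ran 18 hours at 37 C in PGC/ERR cells (2,000/well) that had first rested 6 hours in a 37 C/5% CO2 incubator. Luciferase activity was then detected with One-Glo after a 30-minute room-temperature step.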

Experiment [12] is described as follows: qHTS assay to identify small molecule agonists of the estrogen related receptor signaling pathway with the pleiotropic PPARgamma coactivator (PGC) from Tox21 10K library (AID 1224842). Note: nearly all actives have a fitted effect of over 15% in size. The procedure, abridged: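 PGC/ERR reporter cells (NTP line) were seeded 2,000 per well, rested 6 h at 37 C/5% CO2, then pin-dosed with compounds in DMSO for 18 h at 37 C; luciferase read by One-Glo luminescence after 30 min at room temperature.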

Experiment [13] in a line: qHTS assay to identify small molecule antagonists of the estrogen related receptor (ERR) signaling pathway from Tox21 library (AID 1224848). Note: nearly all actives have a fitted effect of over 50% in size. Note: potency is the fitted concentration of half-maximal effect. An outline of the steps: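 Screening used an ERR reporter line supplied by NTP, exposed for 18 h at 37 C to library compounds delivered in DMSO. Signal was luciferase luminescence developed with ONE-Glo at room temperature for 30 min.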

Experiment [14] can be described thus: qHTS assay to identify small molecule agonists of the estrogen related receptor (ERR) signaling pathway from Tox21 library (AID 1224849; calls by dose curve; note: nearly all actives have a fitted effect of over 15% in size). To be noted: ERR reporter cell line, ONE-Glo luciferase, 18 h; at 92.4 µM (top of the series) unless noted. The procedure, abridged:
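We plated ERR reporter cells, waited 6 h, added compounds in DMSO by pin tool and incubated them 18 h at 37 C. ONE-Glo was then added and luminescence read after 30 min.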

Experiment [15] is described as follows: qHTS RealTime-Glo MT Cell Viability Assay in HEK293 cells - 32 hour (AID 1224868). Note: nearly all actives have a fitted effect of over 50% in size. Note: potency is the fitted concentration of half-maximal effect. An outline of the steps:
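Quantitative high-throughput screen of the Tox21 10K library in HEK293: cells and RealTime-Glo reagents plated together, compound added at 5 h, luminescence monitored through 40 h at 37 C.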

A short description of experiment [16]: A CellTox Green Cytotoxicity Assay to monitor cytotoxicity in HEK293 cells - 0 hour (AID 1224869). Note: nearly all actives have a fitted effect of over 50% in size. An outline of the steps:
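Each value comes from one timepoint of a single continuous run in which HEK293 cells with CellTox Green were exposed to compound for up to 40 h at 37 C, dye fluorescence rising with cell death.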

In experiment [17] the target is Thyrotropin receptor (Homo sapiens) (UniProt P16473). Briefly: qHTS assay to identify small molecule agonists of the thyroid stimulating hormone receptor (TSHR) signaling pathway (AID 1224843; calls by dose curve; note: nearly all actives have a fitted effect of over 45% in size). The procedure, abridged: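 Cell line HEK293 with TSHR; density 800/well. Exposure 30 min RT. Readout HTRF cAMP (cAMP-d2/anti-cAMP-cryptate), 1 h RT before reading.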
Chain of Thyrotropin receptor (Homo sapiens) (P16473 whole entry, looked up): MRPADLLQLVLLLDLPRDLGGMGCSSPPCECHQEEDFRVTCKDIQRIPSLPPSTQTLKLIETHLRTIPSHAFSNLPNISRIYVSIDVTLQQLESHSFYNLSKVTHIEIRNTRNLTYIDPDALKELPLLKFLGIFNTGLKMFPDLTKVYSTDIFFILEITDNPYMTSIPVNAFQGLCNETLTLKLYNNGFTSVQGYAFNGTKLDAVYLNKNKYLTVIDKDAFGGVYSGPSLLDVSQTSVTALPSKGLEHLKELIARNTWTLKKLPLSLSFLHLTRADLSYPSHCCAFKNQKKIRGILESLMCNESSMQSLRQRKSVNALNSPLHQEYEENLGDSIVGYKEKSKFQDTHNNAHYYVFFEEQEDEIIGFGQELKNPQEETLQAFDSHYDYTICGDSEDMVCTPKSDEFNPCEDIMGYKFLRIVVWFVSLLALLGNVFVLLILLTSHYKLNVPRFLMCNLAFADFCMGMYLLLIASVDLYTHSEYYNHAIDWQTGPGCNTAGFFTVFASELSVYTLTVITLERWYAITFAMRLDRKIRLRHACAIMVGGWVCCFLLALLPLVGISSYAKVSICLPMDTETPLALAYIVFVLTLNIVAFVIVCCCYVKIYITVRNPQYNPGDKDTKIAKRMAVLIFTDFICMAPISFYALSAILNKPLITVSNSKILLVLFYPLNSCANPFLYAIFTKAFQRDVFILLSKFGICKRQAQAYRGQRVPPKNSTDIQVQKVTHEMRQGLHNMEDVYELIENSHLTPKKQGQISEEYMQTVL
Experiment [18] in a line: qHTS assay to identify small molecule agonists of H2AX (AID 1224845; active = well fitted activation curve with a large enough effect in the signal ratio in the repeat runs, not every such curve was filed as active; the % refers to the signal ratio). The procedure, abridged:
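Wild-type CHO-K1 cells plated overnight, then exposed 3 hr at 37C to compounds at 15 concentrations (0.76% DMSO). Lysed, then HTRF anti-pH2AX(S139)-cryptate/anti-H2AX-d2 detection after 24 hr at room temperature; emissions 665 and 620 nm.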

Experiment [19] can be described thus: qHTS assay to identify small molecule agonists of the hypoxia (HIF-1) signaling pathway - cell viability counter screen (AID 1224844; calls by dose curve; note: nearly all actives have a fitted effect of over 50% in size). The procedure, abridged: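 Luminescent ATP content (CellTiter-Glo, 30 min, room temperature) served as the viability measure in HRE-bla ME-180 cells exposed to compounds for 17 hrs in low-serum medium (0.5% dialyzed FBS).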

Structures are written as SMILES. Unmarked numbers belong to inactive results. Inconclusive results are not listed. Activity calls are given as the source filed them. Unless noted, calls come from the whole dose curve; as a rule, active = well fitted curve in the direction sought with a large enough effect in the repeat runs; inconclusive = weak or mixed curves; inactive = no such curve, though single readings can be large; an effect the other way counts as inactive or inconclusive.
% is set by controls: 0 for no effect and ±100 for the full control effect.

Chain of Luciferin 4-monooxygenase (Photinus pyralis) (P08659 whole entry, looked up): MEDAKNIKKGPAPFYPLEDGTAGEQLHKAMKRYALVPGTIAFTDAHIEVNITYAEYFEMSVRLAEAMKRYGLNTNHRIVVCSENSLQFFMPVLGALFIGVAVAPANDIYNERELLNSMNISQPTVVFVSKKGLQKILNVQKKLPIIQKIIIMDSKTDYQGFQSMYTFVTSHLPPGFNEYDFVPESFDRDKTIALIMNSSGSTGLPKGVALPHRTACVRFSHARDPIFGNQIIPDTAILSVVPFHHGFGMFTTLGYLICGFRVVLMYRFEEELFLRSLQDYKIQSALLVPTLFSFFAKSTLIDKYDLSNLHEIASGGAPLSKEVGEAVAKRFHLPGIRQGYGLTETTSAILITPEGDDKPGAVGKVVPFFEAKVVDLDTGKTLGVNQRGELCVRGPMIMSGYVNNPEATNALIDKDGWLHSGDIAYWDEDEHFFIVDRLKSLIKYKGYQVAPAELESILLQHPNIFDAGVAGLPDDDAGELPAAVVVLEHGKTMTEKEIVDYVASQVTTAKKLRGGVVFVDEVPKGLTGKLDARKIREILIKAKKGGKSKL
Chain of Nuclear receptor subfamily 1 group I member 3 (Homo sapiens) (Q14994 whole entry, looked up): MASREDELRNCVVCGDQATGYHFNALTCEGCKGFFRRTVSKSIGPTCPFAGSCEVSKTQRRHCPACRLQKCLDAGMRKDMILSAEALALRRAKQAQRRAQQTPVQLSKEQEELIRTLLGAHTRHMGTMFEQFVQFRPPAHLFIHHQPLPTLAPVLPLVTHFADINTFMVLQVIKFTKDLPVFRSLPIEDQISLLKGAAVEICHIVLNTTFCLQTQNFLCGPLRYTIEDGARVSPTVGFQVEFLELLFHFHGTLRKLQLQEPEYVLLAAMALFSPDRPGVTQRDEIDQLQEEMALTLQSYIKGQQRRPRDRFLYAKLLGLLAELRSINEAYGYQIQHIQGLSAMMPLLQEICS

As to `c1ccc(CNc2ncnc3c2ncn3C2CCCCO2)cc1` (stereo not given), the Potency entry in experiment [1], in [3], in [4], in [5], in [7] and in [9] was “inactive” in each case. Moreover, in experiment [10], the Potency entry was “inactive”. Also, the figures for the Potency in [2] and in experiment [6] were 39.9 µM (active) and 9.69 µM (active), respectively. Further, in experiment [8], the result was inactive.
For the compound `CCN(Cc1cccc(S(=O)(=O)O)c1)c1ccc(C(=C2C=CC(=[N+](CC)Cc3cccc(S(=O)(=O)O)c3)C=C2)c2ccccc2S(=O)(=O)[O-])cc1`, the Potency in experiment [1] was 30.7 µM (active); in [2], 20.1 µM (active); in [3], 34.5 µM (active); in experiment [4] it was 34.5 µM (active); in experiment [5] it was 15.4 µM (active); in experiment [11], 8.67 µM (active). The Potency in [9] is 25.4 µM (active); in [13] it was 15.4 µM (active). Moreover, the Potency result in [6], in experiment [12], in [10], in experiment [15] and in experiment [16] was “inactive” each time. Besides, the compound was called inactive in experiment [8]. Also, in experiment [14], the activity change, positive = activation is -48.9% [at 42.5 µM].
As to `O=C(CCS)OCC(COC(=O)CCS)(COC(=O)CCS)COC(=O)CCS`, the Potency result in experiment [1], in [2], in [3], in experiment [4], in experiment [5] and in experiment [6] was “inactive” throughout. Besides, the Potency result in [7], in [17], in experiment [18], in experiment [9], in experiment [10] and in experiment [16] was “inactive” throughout.
On to `Cc1ccc2c(c1)CCCN2`, for which the Potency entry in experiment [1], in [2], in experiment [3], in experiment [4], in [5] and in [7] was “inactive” throughout. Also, the Potency entry in [17], in experiment [19], in experiment [18], in [9], in experiment [10] and in experiment [15] was “inactive” throughout. For the same compound, the Potency entry in experiment [16] is “inactive”. Besides, the outcome in [8] was inactive.
On to `CCCCCCCC(=O)OCCCCCC`, for which the Potency entry in experiment [1], in [2], in experiment [3], in experiment [4], in experiment [5] and in [6] was “inactive” in each case. The Potency entry in [11], in experiment [12], in [17], in [19], in experiment [18] and in [9] was “inactive” each time. Moreover, the Potency entry in [13], in [10] and in experiment [16] was “inactive” throughout. For the same compound, the outcome in experiment [8] was inactive. Also, in experiment [14], the activity change, positive = activation was -7.04%.
Turning to `Oc1ccc2c(c1)Cc1ccccc1-2`, the Potency entry in [1], in experiment [3], in experiment [4], in experiment [5], in experiment [11] and in [12] was “inactive” in each case. Moreover, the Potency result in experiment [17], in [19], in [18], in [13], in [10] and in experiment [16] was “inactive” throughout. Further, the Potency was 31.7 µM (active) in experiment [2], 61.1 µM (active) in [6] and 19.5 µM (active) in experiment [15]. Also, in experiment [8], the call was inactive.
Regarding `O=C1OC[C@H](Cc2cccc(O)c2)[C@H]1Cc1cccc(O)c1`, the Potency entry in [1], in [2], in [3], in experiment [4], in experiment [5] and in [6] was “inactive” throughout. The Potency entry in experiment [17], in experiment [19], in experiment [18], in experiment [9], in experiment [10] and in experiment [16] was “inactive” each time. In addition, in [8], the compound was classed as inactive.
As for `CC(C)(C)C(O)/C=C/c1ccc2c(c1)OCO2` (stereo not given), the Potency entry in experiment [1], in [3], in experiment [4], in [5], in experiment [7] and in experiment [17] was “inactive” in each case. Moreover, the Potency result in [19], in [18], in experiment [9], in experiment [10] and in experiment [15] was “inactive” in each case. In experiment [2], the Potency is 24.5 µM (active). Also, the call in experiment [8] was inactive.
